Screen size: about 330,000 compounds; about 4,100 (1.2%) were called active. Cut-off read from the data, not from the text of the source: active = inhibition above about 50%; inactive = the rest. This excerpt belongs to a sample that is enriched for actives.
What follows are compounds tested against Sentrin-specific protease 8 (Homo sapiens) (UniProt Q96LD8) (assay: SENP8 protease inhibitors, primary screen, biochemical, luminescence (AID 2540)). Conditions: purified SENP8, Z-RLRGG-aminoluciferin cleavage, at 10 µM, hits give high values.
Chain of Sentrin-specific protease 8 (Homo sapiens) (Q96LD8 whole entry, looked up): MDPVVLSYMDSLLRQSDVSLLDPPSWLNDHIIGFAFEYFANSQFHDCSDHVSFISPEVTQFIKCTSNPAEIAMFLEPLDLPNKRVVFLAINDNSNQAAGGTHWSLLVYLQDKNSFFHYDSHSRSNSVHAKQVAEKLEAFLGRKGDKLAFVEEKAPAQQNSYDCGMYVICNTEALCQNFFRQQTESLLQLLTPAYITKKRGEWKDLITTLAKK

Structure (SMILES) | inhibition
CSc1sc(C(=O)NC(=O)NCc2cccnc2)c(C)c1-c1ccon1 | 4.14% (inactive)
CC(OC(=O)CNC(=O)c1cccc(F)c1)C(=O)NC1CCCCC1C (centres undefined) | -11.2% (inactive)
c1csc(-c2nc(-c3ccncc3)no2)c1 | 57.3% (active)
C[C@H](NC(=O)c1ccccc1Cl)C(=O)OCC(=O)N1CCN(c2ccccc2)CC1 | 2.29% (inactive)
Cc1ccc(C(=O)N/C(=C/c2cccnc2)C(=O)O)cc1 | -10.8% (inactive)
Cc1nn(CC(=O)Nc2ccc(F)cc2)c(=O)c2ccccc12 | 1.21% (inactive)
COc1cc(/C=N/Nc2nc3ccccc3s2)ccc1O | 76% (active)
CCOC(=O)c1ccc(NC(=O)c2c(NCc3ccccc3)[nH]c(=O)[nH]c2=O)cc1 | 0.312% (inactive)
N=c1oc2ccccc2cc1C(=O)NCc1ccccc1 | -17.9% (inactive)
O=C(Nc1ccc(-c2csc(Nc3cccc(C(F)(F)F)c3)n2)cc1)c1cccc(C(F)(F)F)c1 | 2.09% (inactive)
Cc1ccc(Nc2nc(Cl)c(C=O)s2)cc1 | 67.8% (active)
CC(=O)Nc1cccc(C(=O)OCC(=O)c2ccc3c(c2)OCO3)c1 | 67.1% (active)
COc1ccc(N(Cc2ccc(N(C)C)cc2)C(=O)c2ccc(S(C)(=O)=O)cc2)cc1 | 7.56% (inactive)
Cc1ccccc1N/N=C/c1ccc(N2CCOCC2)cc1 | -7.47% (inactive)
COc1ccc(-c2sc3ccccc3c2-c2ccc(OCCN3CCOCC3)cc2)cc1 | 8% (inactive)
COc1ccc(CN2CCN(C(=O)c3cc(C4CC4)nn3-c3ccccc3)CC2)cc1F | -8.29% (inactive)
Cc1c(Br)c([N+](=O)[O-])nn1CC(=O)N1CCN(Cc2ccccc2)CC1 | -7.38% (inactive)
COc1ccccc1C1=CC(=O)C[C@H](c2ccc(F)cc2)C1 | -4.36% (inactive)
CC1CN(S(=O)(=O)c2ccc(C(=O)Nc3sccc3C(N)=O)cc2)CC(C)O1 (centres undefined) | -3.19% (inactive)
Cc1noc(C)c1COC(=O)COc1ccc(-c2ccccc2)cc1 | -5.47% (inactive)
O=S(=O)(Nc1ccc2nc(N3CCOCC3)sc2c1)c1ccccc1 | 9% (inactive)
CC(=O)Nc1cccc(-c2csc(Nc3cccc(C)n3)n2)c1 | 90.4% (active)
COc1ccc(CNC(=O)COc2ccccc2C(=O)c2cnn(-c3ccccc3)c2)cc1OC | 55.6% (active)
NNC(=O)c1cnn(-c2ccccc2)c1C(F)(F)F | -1.96% (inactive)
CC(=C/c1ccccc1)/C=N/NC(=O)c1cc(C)oc1C | 73.3% (active)

Structure (SMILES) | inhibition
Cc1ccc(O)c(NC(=S)NC(=O)COc2ccc(Br)cc2)c1 | -5.01% (inactive)
COc1ccc(C2OCC3(CO2)SC(=O)NC3=O)cc1OC (centres undefined) | -5.03% (inactive)
Fc1ccc2nc(-c3ccccc3)nc(SCc3nnc(-c4ccccc4)o3)c2c1 | 9.5% (inactive)
Cc1cccc(NS(=O)(=O)c2ccc(C)c(C(N)=O)c2)c1 | 0.196% (inactive)
CCN(Cc1ccccc1)C(=O)CN1C(=S)NC(C)(C)CC1C (centres undefined) | -3.88% (inactive)
COc1cccc(/C=N\Nc2nncc(-c3ccccc3)n2)c1 | -14.9% (inactive)
COc1cccc2sc(Nc3nc(C)c(C(C)=O)s3)nc12 | 66.7% (active)
CC1(C)CCSC(/C=C/c2ccccc2)=N1 | -3.81% (inactive)
O=C(c1ccco1)N1CCN(C(=O)c2cc(-c3ccccc3F)no2)CC1 | 3.2% (inactive)
Cc1ccc(NC(=O)CSc2nnc(CNC(=O)c3ccccc3F)o2)cc1 | 0.136% (inactive)
Cc1nn(C)cc1N1C(=O)c2cccc3c(N)ccc(c23)C1=O | 0.391% (inactive)
O=c1c2c(nc3cc(-c4cccc(Cl)c4)[nH]n13)CCCC2 | 61.8% (active)
O=C(Nc1ccc2ccccc2c1)/C(=C\c1ccc2c(c1)OCO2)NC(=O)c1ccco1 | 10.3% (inactive)
Cc1cccc2cc3c(N)c(C(=O)N4CCCc5ccccc54)sc3nc12 | -4.99% (inactive)
Cc1ccc(-c2nc3ccccc3[nH]2)cc1N | 87.1% (active)
Cc1ccc(C)c(NC(=O)CN(C)C(=O)c2ccc3ncsc3c2)c1 | -13.6% (inactive)
O=C(O)c1cc(S(=O)(=O)N(Cc2ccccc2)c2ccccc2)ccc1Cl | 3.75% (inactive)
C=CCN(c1ccc(C(=O)Nc2cc(C)cc(C)c2)cc1)S(C)(=O)=O | 3.93% (inactive)
CC(=O)Oc1ccc(-c2nc3c(C)cccc3c(=O)o2)cc1 | -1.45% (inactive)
Cc1ccc(C(=O)NNC(=O)c2ccc3c(c2)OCCO3)cc1 | 5.52% (inactive)
Cc1cccc(NC(=O)Cc2ccc(Br)cc2)n1 | -12.8% (inactive)
COc1cccc(/C=C/c2ccc3ccccc3n2)c1OC(C)=O | 17.7% (inactive)
O=C(Nc1nc2ccccc2s1)c1ccc2c(c1)OCO2 | 94.1% (active)
CC(C)CC(=O)N/C(N)=N/c1nc2ccccc2s1 | 17% (inactive)
Cc1ccc2nc(-c3ccc(Br)cc3)cn2c1 | 74.4% (active)

Structure (SMILES) | inhibition
N/C(=N\OC(=O)c1cc(-c2ccccc2)nc2ccccc12)c1ccncc1 | -5.5% (inactive)
N=c1oc2ccccc2cc1C(=O)N/N=C/c1ccccc1 | 86.5% (active)
CCN(CC)C(=O)CC1(c2ccccc2OC)CCOC(C(C)C)C1 (centres undefined) | -10.8% (inactive)
COc1ccc(C(=O)OCC(=O)c2cc(C)n(CC3CCCO3)c2C)cc1[N+](=O)[O-] (centres undefined) | -17.7% (inactive)
CCCCCc1ccc(-c2cn(Cc3ccc4ccccc4c3)nn2)cc1 | -9.63% (inactive)
O=C(Nc1ccccc1C(=O)NCC1CCCO1)c1ccccc1F (centres undefined) | -12.9% (inactive)
COc1ccc(C(=O)Nc2nc(-c3ccc(S(=O)(=O)N4CCOCC4)cc3)cs2)cc1 | -0.876% (inactive)
Cc1ccccc1-n1nnc2c(=O)oc3ccccc3c21 | -6.33% (inactive)
O=C(NCc1ccccc1Cl)C1CCCN1S(=O)(=O)c1ccc(F)cc1 (centres undefined) | -7.31% (inactive)
O=C(Nc1ccc(NC(=O)c2ccc3c(c2)OCO3)cc1)c1cccc(Cl)c1 | -4.6% (inactive)
Cn1ncc(Br)c1C(=O)NCc1cccs1 | -2.84% (inactive)
O=C(NCCO)C(=O)NCC(c1ccc2c(c1)OCO2)N1CCN(c2ccc(F)cc2)CC1 (centres undefined) | -0.025% (inactive)
CCOC(=O)c1cccnc1NC(=O)c1ccncc1 | -5.42% (inactive)
O=C(Nc1ncc([N+](=O)[O-])s1)C1COc2ccccc2O1 (centres undefined) | 95.6% (active)
CCn1nc(C)c(/C=N/NC(=O)Cc2ccc(Cl)cc2)c1C | -9.56% (inactive)
O=C(CSc1nc2ncccc2[nH]1)Nc1ccc2c(c1)OCCO2 | -1.02% (inactive)
Oc1c(C=Nc2cccc3nsnc23)ccc2ccccc12 | 75.8% (active)
CCN1C(=NCc2ccc(OC)cc2)N[C@@H](CCc2ccccc2)[C@H](C(=O)NCc2ccc(OC)cc2)[C@H]1C | -2.38% (inactive)
Nc1nc(NCC(=O)O)nc(N2CCCCCC2)c1[N+](=O)[O-] | -1.61% (inactive)
COc1cccc(C(=O)Nc2nc3ccc(S(C)(=O)=O)cc3s2)c1 | 82.5% (active)
CCOC(=O)C1CCCN(C(=O)COc2ccc(N(C)S(=O)(=O)c3ccc(C)cc3)cc2)C1 (centres undefined) | -0.395% (inactive)
O=C(CCc1nc2ccccc2c(=O)[nH]1)OCC(=O)c1cccc(Cl)c1 | -5.04% (inactive)
CCCn1c(C)cc(/C=C(\C#N)C(=O)OCC(=O)Nc2cc(OC)c(OC)c(OC)c2)c1C | 1.35% (inactive)
C#Cc1ccc([C@@H]2C=C(C(=O)O)O[C@H](OCCCCO)C2)cc1 | -9.34% (inactive)
COc1ccc(N(CC(=O)NC2CCCC2)C(=O)CS(=O)CC(=O)Nc2ccc3c(c2)OCO3)cc1 (centres undefined) | -16.6% (inactive)

Structure (SMILES) | inhibition
O=C(CCc1ccccc1)Nc1ccc(NC(=O)C2CC2)nc1 | -0.592% (inactive)
CC(CCc1ccc(O)cc1)NCc1ccc(Cl)cc1Cl (centres undefined) | -5.92% (inactive)
O=C(Nc1nnc(C2CC2)s1)c1ccccn1 | 20.9% (inactive)
Fc1ccc2nc(Nc3nc4c(s3)CCCC4)sc2c1 | 3.05% (inactive)
Cc1nn(-c2ccccc2)c2c1C(=O)NC(=O)C(C)(C)C2 | 4.21% (inactive)
COc1ccc(C)cc1N(C)C(=O)c1coc(=O)c2ccccc12 | -8.47% (inactive)
Cc1[nH]n(-c2ccc([N+](=O)[O-])cc2)c(=O)c1C=NCCN1CCN(C(=O)c2ccccc2F)CC1 | 64.8% (active)
CC(OC(=O)c1cc2ccccc2[nH]1)C(=O)N(C)c1ccccc1 (centres undefined) | -8.47% (inactive)
CC(C)CC(O)C1CCN(C(=O)CCc2nnc(-c3ccc4c(c3)OCO4)o2)CC1 (centres undefined) | -8.01% (inactive)
Cc1ccc(CS(=O)Cc2ccc(C(=O)N3CCOCC3)o2)cc1 (centres undefined) | -6.99% (inactive)
O=C(Nc1cccc([N+](=O)[O-])c1)c1ccc2c(c1)OCO2 | 59.1% (active)
O=[N+]([O-])c1ccc2c(c1)Nc1nc3ccccc3nc1N2 | -4.07% (inactive)
Nc1nc(NCc2ccccc2)n(-c2ccccc2)n1 | 4.17% (inactive)
CC(=O)Nc1ccc(S(=O)(=O)N2CCn3cccc3C2C)cc1 (centres undefined) | -4.04% (inactive)
CCC(C(=O)Nc1ncccn1)(C(F)(F)F)C(F)(F)F | 2.16% (inactive)
CCCCOc1ccc(-c2ncc(C(=O)OCC)c(N)n2)cc1 | -12.4% (inactive)
COc1cc(/C=N/NC(=O)CCc2n[nH]c(=O)[nH]c2=O)ccc1O | 1.52% (inactive)
Clc1ccc(-c2cc(-c3ccccn3)on2)c(Cl)c1 | 98% (active)
COc1ccc(C2/C=C\CN(S(=O)(=O)c3cccs3)CC(=O)N2Cc2ccc(F)cc2)cc1 (centres undefined) | -0.424% (inactive)
COc1ccc(-c2noc(CNC(=O)C(C)Oc3ccccc3)n2)cc1 (centres undefined) | -0.358% (inactive)
NC(=O)c1ccc(Nc2ccc3nonc3c2[N+](=O)[O-])cc1 | 2.67% (inactive)
O=C(Nc1ccccc1)c1ccc2c(c1)OCCCO2 | 75.9% (active)
O=C(NCCc1cccc(F)c1)C1CCCN(c2nc3ccccc3s2)C1 (centres undefined) | 12.2% (inactive)
Cc1cc(Nc2ccc(Br)cc2)nc2ccccc12 | -6.96% (inactive)
